# Only some compounds are listed: those with a hit (about 4% of all), similar ones and a draw of the others.
# BoNT A protease: BoNT/A light chain protease inhibitors, primary screen, biochemical, flow cytometry, MLPCN library | Botulinum neurotoxin type A light chain protease (Clostridium botulinum A str. ATCC 3502) | multiplex microsphere protease substrate cleavage | inhibition, % at 10 µM | 360,000 tested, 0.17% active
# Autofluor counter: flagged as autofluorescent in microsphere protease counterscreen; fluorescence intensity (no concentration beside the values); AID 624483; compound autofluorescence counterscreen, microsphere flow cytometry; active compounds read high; 360,000 tested, 3.1% active; in the data active = fluorescence intensity above about 16000; inconclusive = no clear call, values can overlap the other calls
# DUSP3 inh: VHR1 phosphatase inhibitors, primary screen, biochemical, absorbance, uHTS | Dual specificity protein phosphatase 3 (Homo sapiens), P51452 | recombinant VHR phosphatase, pNPP absorbance | AID 1654, 2009 | 290,000 tested, 0.52% active | inhibition, % at 13.3 µM; in the data active = inhibition above about 50%
# Target sequence (P51452 whole entry, looked up): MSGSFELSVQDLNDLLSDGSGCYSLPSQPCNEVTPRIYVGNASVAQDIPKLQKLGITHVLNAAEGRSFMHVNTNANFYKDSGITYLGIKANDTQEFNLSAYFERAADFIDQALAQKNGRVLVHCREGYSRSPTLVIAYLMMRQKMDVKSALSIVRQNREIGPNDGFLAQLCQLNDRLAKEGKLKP
# Anthrax LF inh2: Bacillus anthracis LF protease inhibitors, primary screen, biochemical, multiplex microsphere, MLPCN library; multiplex microsphere protease cleavage assay; inhibition, % at 10 µM; 360,000 tested, 0.12% active
# BoNT-F LC inh: BoNT/F light chain protease inhibitors, primary screen, biochemical, flow cytometry, MLPCN library; Botulinum neurotoxin type F light chain protease (Clostridium botulinum); Multiplex microsphere protease cleavage assay; inhibition, % at 10 µM; 360,000 tested, 0.22% active; in the data active = inhibition above about 35%, passing the limit was not always enough; inconclusive = no clear call, values can overlap the other calls
# MazF activator: activators of E. coli MazEF toxin-antitoxin RNase, primary screen, biochemical, fluorescence, uHTS; 350,000 tested, 0.32% active; Endoribonuclease toxin MazF (Escherichia coli (strain K12)), P0AE70; FAM/BHQ RNA-DNA oligo cleavage fluorescence, 5 h; AID 504720, 2011; activation, % at 20 µM; in the data active = activation above about 50%
# Target sequence (P0AE70 whole entry, looked up): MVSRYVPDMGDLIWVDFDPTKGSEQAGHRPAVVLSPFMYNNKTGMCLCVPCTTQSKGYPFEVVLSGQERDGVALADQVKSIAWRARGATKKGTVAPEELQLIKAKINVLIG
# Hits are given with their value; i = inactive; ? = inconclusive; nt = not tested or not shown; + = active, no number; ! = not active in a repeat. Rule as the data show it, unless noted: active = inhibition above about 30%; inconclusive = no clear call, values can overlap the other calls; inactive = below that.
SMILES,BoNT A protease,Autofluor counter,DUSP3 inh,Anthrax LF inh2,BoNT-F LC inh,MazF activator
CC1=NN(c2ccccc2)C(=O)/C1=C\C=C\c1ccccc1,nt,nt,i,nt,nt,i
COC(=O)c1ccc(CSc2nc(C)nc3sc(C)c(C)c23)o1,i,22019,i,i,i,i
C/C(=N\OC(=O)c1ccc(F)cc1)c1nccs1,i,23617,i,i,i,i
CN=c1scc(C)n1/N=C/c1cc(Br)c(O)c(Br)c1,i,i,i,i,i,i
COc1ccc(-c2cc(-c3ccccc3)nc(NN)n2)cc1OC,i,i,54,i,i,i
Cc1ccc(C(=O)Nc2nnc(-c3ccncc3)o2)cc1,i,i,i,i,i,i
CCc1cc(/C(Cc2ccccn2)=N\O)c(O)cc1O,?,18010,i,i,i,i
Cc1cccc(C)c1NC(=O)c1cccn(Cc2ccc3c(c2)OC(F)(F)O3)c1=O,i,16867,i,i,i,i
CCC(C)Sc1ccc(-c2nc3cc(C)ccn3c2NC2CCCCC2)cc1 (stereo not given),i,20914!,nt,i,i,i
COC(=O)C1=C(N)OC2=C(C(=O)CC(C)(C)C2)C1c1ccccc1OC (stereo not given),i,i,i,i,i,i
O=C(O)CN1C(=O)/C(=C\c2cn(CC(=O)N3CCOCC3)c3ccccc23)SC1=S,i,i,i,i,i,191.0
CCc1ccc(CNC(=O)CN2C(=O)COc3ccccc32)cc1,i,i,i,i,i,i
CC1=CCC(C(=O)O)(C(=O)N/N=C/c2cccs2)C(c2ccc(Cl)cc2)C1 (stereo not given),i,19841,i,i,i,i
COc1ccc(N=Nc2[nH]c3ccc(C)cc3c2O)cc1,i,i,i,i,i,i
COc1ccccc1-n1cc(C(=O)NCC(=O)N2CCN(c3ccccc3)CC2)c2ccccc2c1=O,i,24097,50.8,i,i,i
O=C(CSc1ccccc1C(=O)O)Nc1cccc(C(=O)O)c1,?,21124,i,i,i,i
CC1(C)C[C@H]2C3=CCC4[C@@]5(C)CC[C@H](O)C(C)(C)C5CC[C@@]4(C)[C@]3(C)[C@@H](O)[C@@H](O)[C@@]2(CO)[C@@H](O)[C@@H]1O (stereo not given in full),i,i,nt,i,i,i
Oc1c(N=Nc2ccccn2)ccc2ccccc12,36,i,i,i,i,i
Cn1cccc1CNCc1ccccc1Cl,i,18677,i,i,i,i
COc1cccc(S(=O)(=O)NCc2ccc(C(=O)NCc3ccco3)cc2)c1,i,25859,i,i,i,i
COc1ccccc1NC(=O)CN1C(=O)C2(OCCCO2)c2ccccc21,i,20250,i,i,i,i
COc1cccc2sc(NC(=O)c3ccc(Br)s3)nc12,i,i,i,i,i,i
CN1CCC(OC(=O)c2ccc(Br)cc2)CC1,i,21548,nt,i,i,i
C[C@]1(O)CCC2C3CC[C@H]4C[C@@H](OC(=O)[C@@H](N)CCCCN)CC[C@]4(C)C3CC[C@@]21C (stereo not given in full),i,i,nt,i,i,i
c1cncc(-c2nn3c(Cn4nnc5ccccc54)nnc3s2)c1,i,16144,i,i,i,i
SMILES,BoNT A protease,Autofluor counter,DUSP3 inh,Anthrax LF inh2,BoNT-F LC inh,MazF activator
CC(=O)N1C(=O)NC(c2ccccc2)=C([N+](=O)[O-])C1c1ccccc1 (stereo not given),i,i,i,33,i,i
COc1cc2c(cc1OC)CN(CC(=O)Nc1ccc3c(c1)OC(F)(F)O3)CC2,?,24021,i,i,i,i
O=C(CSc1ncccc1-c1nc2ccccc2[nH]1)N1CCN(c2ccccc2F)CC1,i,17934,i,i,i,i
O=C(c1cc2ccccc2o1)n1nnc2ccccc21,i,i,i,i,i,i
CCOc1ccccc1-n1c(SCC(=O)Nc2ccc(CC)cc2)nc2n[nH]c(C)c2c1=N,nt,nt,i,nt,nt,i
O=C(O)c1ccc(CS(=O)(=O)Cc2ccccc2F)o1,i,i,i,i,i,i
CC(=O)Nc1ccc(SCC(=O)N(CCC#N)c2ccc(C)cc2)cc1,i,16531,i,i,i,i
Cc1ccc(N2CC(NC(=O)C(=O)c3c[nH]c4ccccc34)CC2=O)cc1C (stereo not given),i,?,nt,i,i,i
O=CNc1ccc2c(c1)Cc1cc([N+](=O)[O-])ccc1-2,i,i,nt,i,i,i
O=C(CNC(=O)c1ccco1)OCC(=O)c1ccc2c(c1)CCCC2,i,17018,i,i,i,i
O=c1[nH]c(O)c(/C=C2\C=NN=C2c2ccccc2)c(=O)[nH]1,i,21773,i,i,i,i
CN(C)S(=O)(=O)N1CCc2ccccc2C1,i,24594,i,i,i,i
CCN1/C(=C2\SC(=S)N(Cc3ccccc3)C2=O)Sc2ccccc21,i,i,i,i,i,i
CC1CCCCN1S(=O)(=O)c1ccc2c(c1)CCN2C(=O)C1CCC1 (stereo not given),i,i,i,i,i,i
CN(/N=C/c1ccc(N(C)C)cc1)C1=NS(=O)(=O)c2ccccc21,i,i,i,i,i,+
Cc1ccc(Cn2nnc3c(=O)[nH]c(C4CCN(C(=O)Cc5cccs5)CC4)nc32)cc1,i,i,i,i,i,i
CC1=C(C(=O)N(C(C)C)C(C)C)CC(CC(=O)NCC2CCCCC2)C(=O)N1Cc1ccc(F)cc1 (stereo not given),i,i,nt,i,i,nt
COc1ccc(Cc2nnc(NC(=O)C3CC(=O)N(c4ccc(OC)cc4)C3)s2)cc1 (stereo not given),i,i,i,i,i,i
CC(C)NC(=O)CC1OC(=O)c2ccccc21 (stereo not given),i,23103,i,i,i,i
CC(C)(C)NC(=O)Nc1ccc2nccnc2c1,nt,nt,i,nt,nt,i
COC(=O)Cn1c(C(O)c2ccccc2)nc2ccccc21 (stereo not given),i,i,i,i,i,i
COCCOC(=O)C1=C(C)N=C2SCCC(=O)N2C1c1cccs1 (stereo not given),i,i,i,i,i,i
CCC(C)C(NS(=O)(=O)c1ccc(C)cc1)C(=O)Oc1ccc2c3c(c(=O)oc2c1)CCC3 (stereo not given),i,i,i,i,i,i
CC1CCCN(C(=O)CCS(=O)(=O)Cc2ccccc2)C1 (stereo not given),i,16402,i,i,i,i
Cc1ccccc1Cn1cnc2c([N+](=O)[O-])c(C)c(C)cc21,i,21365,i,i,i,i
C#CCOCCOCCOCCNc1nc(N2CCN(C(=O)Cn3cc(CCO)nn3)CC2)nc(N2CCN(C(=O)Cn3cc(CCCCN)nn3)CC2)n1,i,i,nt,i,i,i
Nc1nc(SCC(=O)Nc2ccc(Br)cc2F)n[nH]1,i,i,i,i,i,i
COc1ccc2cc(C#N)c(SCC(=O)NNC(=O)Cc3ccccc3)nc2c1,i,19935,i,i,i,i

# Source: PubChem BioAssay
